This experiment has as its system MDA-MB-468. Description: phospho-S6 immunofluorescence (DAPI-normalised), per-plate z-score; higher = higher phospho-S6 signal (less pathway suppression). The note with it: 24 h. As for the experimental part: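 GPCR-targeted compound library (MedChemExpress HY-L006) tested on MDA-MB-468 PTEN-null TNBC cells in 384-well plates at 0.1, 1 or 10 uM, combined with vehicle, GDC0941 450 nM or lapatinib 1 uM, for 24 h. Phospho-S6 (S240/244) immunofluorescence normalised to DAPI and expressed as a per-plate z-score; values are the mean of biological triplicates.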

The structures appear in SMILES notation. Structures can show the parent of a compound that is named as a salt.

For `COc1cc(C(=O)NCc2ccc(OCCN(C)C)cc2)cc(OC)c1OC` [Trimethobenzamide hydrochloride] (compound 10 µM), the “phospho-S6 immunofluorescence (z-score)” value (co-treatment: GDC0941 450 nM) is 0.29, the “phospho-S6 immunofluorescence (z-score)” value (co-treatment: lapatinib 1 uM) is 1.09 and the “phospho-S6 immunofluorescence (z-score)” value (co-treatment: vehicle) was found to be 0.51.

In the case of `CC[C@@H](Nc1c(Nc2cccc(C(=O)N(C)C)c2O)c(=O)c1=O)c1ccc(C)o1` (compound 10 µM), the “phospho-S6 immunofluorescence (z-score)” value is 0.29 (co-treatment: GDC0941 450 nM), -0.41 (co-treatment: lapatinib 1 uM) and 2.26 (co-treatment: vehicle).

Regarding `O=C(CCCN1CCN(c2ccccn2)CC1)c1ccc(F)cc1` [Azaperone] (compound 10 µM), the “phospho-S6 immunofluorescence (z-score)” value (co-treatment: GDC0941 450 nM) is 0.08, the “phospho-S6 immunofluorescence (z-score)” value (co-treatment: lapatinib 1 uM) worked out at 0.77 and the “phospho-S6 immunofluorescence (z-score)” value (co-treatment: vehicle) was found to be 0.8.

As for `CC(O)Cn1cnc2c1c(=O)n(C)c(=O)n2C` (configuration not stated) [Proxyphylline] (compound 10 µM), the “phospho-S6 immunofluorescence (z-score)” value reads like this: (co-treatment: GDC0941 450 nM) 0.64; (co-treatment: lapatinib 1 uM) 0.19; (co-treatment: vehicle) -0.72.

Consider `Cc1ccc(-c2n[nH]c3c2C(c2cccc(O)c2)N(c2ccc(C(=O)O)cc2)C3=O)cc1` (configuration not stated) (compound 10 µM), for which the “phospho-S6 immunofluorescence (z-score)” value is, setting by setting: (co-treatment: GDC0941 450 nM) 0; (co-treatment: lapatinib 1 uM) 0.5; (co-treatment: vehicle) -0.12.

With `Nc1nc(N)nc(-c2cc(Cl)ccc2Cl)n1` [Irsogladine] (compound 10 µM), the “phospho-S6 immunofluorescence (z-score)” value by setting is: (co-treatment: GDC0941 450 nM) -0.7; (co-treatment: lapatinib 1 uM) 0.22; (co-treatment: vehicle) -1.11.

`C[C@H](NC(=O)c1cc(Cl)ccc1Oc1ccc(F)cc1)c1ccc(C(=O)O)cc1` (compound 10 µM): the “phospho-S6 immunofluorescence (z-score)” value was -0.64 (co-treatment: GDC0941 450 nM), 0.18 (co-treatment: lapatinib 1 uM) and 0.3 (co-treatment: vehicle).

Take `CC(C)NCC(O)c1ccc(NS(C)(=O)=O)cc1` (configuration not stated) [Sotalol (hydrochloride)] (compound 10 µM): the “phospho-S6 immunofluorescence (z-score)” value worked out at 1.31 (co-treatment: GDC0941 450 nM), 1.24 (co-treatment: lapatinib 1 uM) and 0.37 (co-treatment: vehicle).

Regarding `COc1cccc(-c2c(C)n(Cc3c(F)cccc3C(F)(F)F)c(=O)n(C[C@H](NCCCC(=O)O)c3ccccc3)c2=O)c1F` [Elagolix] (compound 10 µM), the “phospho-S6 immunofluorescence (z-score)” value (co-treatment: GDC0941 450 nM) was found to be 0.62, the “phospho-S6 immunofluorescence (z-score)” value (co-treatment: lapatinib 1 uM) was -0.03 and the “phospho-S6 immunofluorescence (z-score)” value (co-treatment: vehicle) came to 0.51.

In the case of `CN1CC2c3ccccc3Oc3ccc(Cl)cc3C2C1` (configuration not stated) [Asenapine (maleate)] (compound 10 µM), the “phospho-S6 immunofluorescence (z-score)” value reads like this: (co-treatment: GDC0941 450 nM) 0.37; (co-treatment: lapatinib 1 uM) -1.57; (co-treatment: vehicle) -0.61.

Consider `Cc1cc2c(cc1Cl)N(C(=O)Nc1ccc(Oc3cccnc3C)nc1)CC2` (compound 10 µM), for which the “phospho-S6 immunofluorescence (z-score)” value reads like this: (co-treatment: GDC0941 450 nM) -3.98; (co-treatment: lapatinib 1 uM) -5.09; (co-treatment: vehicle) -1.44.

Take `CN1[C@@H]2CC[C@H]1C[C@@H](OC(=O)c1c[nH]c3ccccc13)C2` [Tropisetron] (compound 10 µM): the “phospho-S6 immunofluorescence (z-score)” value was 0.73 (co-treatment: GDC0941 450 nM), 1.44 (co-treatment: lapatinib 1 uM) and 0.31 (co-treatment: vehicle).

Take `O=C(Nc1cc(Cl)cc(Cl)c1)[C@H]1CCCC[C@H]1C(=O)O` (compound 10 µM): the “phospho-S6 immunofluorescence (z-score)” value is 0.83 (co-treatment: GDC0941 450 nM), 0.12 (co-treatment: lapatinib 1 uM) and 0.42 (co-treatment: vehicle).

With `OCCOCCN1CCN(C2=Nc3ccccc3Sc3ccccc32)CC1` [Quetiapine (fumarate)] (compound 10 µM), the “phospho-S6 immunofluorescence (z-score)” value was -0.84 (co-treatment: GDC0941 450 nM), 0.29 (co-treatment: lapatinib 1 uM) and -0.03 (co-treatment: vehicle).

Take `CN(C)CC/C=C1/c2ccccc2COc2ccc(CC(=O)O)cc21` [Olopatadine (hydrochloride)] (compound 10 µM): the “phospho-S6 immunofluorescence (z-score)” value by setting is: (co-treatment: GDC0941 450 nM) 0.01; (co-treatment: lapatinib 1 uM) 0.08; (co-treatment: vehicle) -0.35.

Turning to `CCCCC[C@H](O)/C=C/[C@H]1[C@H](O)CC(=O)[C@@H]1C/C=C\CCCC(=O)O` [Prostaglandin E2] (compound 10 µM), the “phospho-S6 immunofluorescence (z-score)” value is, setting by setting: (co-treatment: GDC0941 450 nM) -0.11; (co-treatment: lapatinib 1 uM) 1.46; (co-treatment: vehicle) -0.52.

`COc1cc(C(=O)N(CCCc2ccccc2)Cc2ccc(CC(=O)O)cc2)cc(OC)c1C` (compound 10 µM): the “phospho-S6 immunofluorescence (z-score)” value (co-treatment: GDC0941 450 nM) was -0.21, the “phospho-S6 immunofluorescence (z-score)” value (co-treatment: lapatinib 1 uM) was 0.49 and the “phospho-S6 immunofluorescence (z-score)” value (co-treatment: vehicle) is -0.17.

For `C[C@H](Cc1cc2c(c(C(N)=O)c1)N(CCCO)CC2)NCCOc1ccccc1OCC(F)(F)F` [Silodosin] (compound 10 µM), the “phospho-S6 immunofluorescence (z-score)” value was -0.57 (co-treatment: GDC0941 450 nM), -0.02 (co-treatment: lapatinib 1 uM) and 0.57 (co-treatment: vehicle).

With `O=C(O[C@H]1CN2CCC1CC2)N1CCc2ccccc2[C@@H]1c1ccccc1` [Solifenacin (hydrochloride)] (compound 10 µM), the “phospho-S6 immunofluorescence (z-score)” value is, setting by setting: (co-treatment: GDC0941 450 nM) 0.75; (co-treatment: lapatinib 1 uM) 1.12; (co-treatment: vehicle) -1.36.

Consider `CC(=O)OC(C)C[N+](C)(C)C` (configuration not stated) [Methacholine (chloride)] (compound 10 µM), for which the “phospho-S6 immunofluorescence (z-score)” value came out at 0.63 (co-treatment: GDC0941 450 nM), 0.47 (co-treatment: lapatinib 1 uM) and 1 (co-treatment: vehicle).

As to `CCCCc1ncc(/C=C(\Cc2cccs2)C(=O)O)n1Cc1ccc(C(=O)O)cc1` [Eprosartan (mesylate)] (compound 10 µM), the “phospho-S6 immunofluorescence (z-score)” value was 0.37 (co-treatment: GDC0941 450 nM), 0.05 (co-treatment: lapatinib 1 uM) and 0.01 (co-treatment: vehicle).

Turning to `CCCCOc1ccc(C(=O)Nc2ccc(F)cc2F)cc1` (compound 10 µM), the “phospho-S6 immunofluorescence (z-score)” value was -0.51 (co-treatment: GDC0941 450 nM), -1.06 (co-treatment: lapatinib 1 uM) and 0.89 (co-treatment: vehicle).

For `CN(C)CCC(c1ccccc1)c1ccccn1` (configuration not stated) [Pheniramine (Maleate)] (compound 10 µM), the “phospho-S6 immunofluorescence (z-score)” value by setting is: (co-treatment: GDC0941 450 nM) 0.09; (co-treatment: lapatinib 1 uM) 0.78; (co-treatment: vehicle) -0.37.

Turning to `CC[C@H](C)[C@@H]1NC(=O)[C@H](Cc2ccc(O)cc2)NC(=O)[C@@H](N)CSSC[C@@H](C(=O)N2CCC[C@H]2C(=O)N[C@@H](CC(C)C)C(=O)NCC(N)=O)NC(=O)[C@H](CC(N)=O)NC(=O)[C@H](CCC(N)=O)NC1=O` [Oxytocin (acetate)] (compound 10 µM), the “phospho-S6 immunofluorescence (z-score)” value is, setting by setting: (co-treatment: GDC0941 450 nM) -0.77; (co-treatment: lapatinib 1 uM) -0.07; (co-treatment: vehicle) -0.87.

Source of the values: the supplement of paper PMC7411640.
